Assay [1] can be described thus: NCI Yeast Anticancer Drug Screen. Data for the rad50 strain (AID 155).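 Also: 0% = growth of vehicle-only cultures of the same strain.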 As to conditions: S. cerevisiae rad50 strain growth inhibition, hits give high values. In outline:
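A DNA repair-deficient yeast mutant serves as the test organism; compound-induced growth inhibition is calculated against vehicle-treated cells.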

A short description of assay [2]: NCI Yeast Anticancer Drug Screen. Data for the mec2-1 strain (AID 157). As to conditions: S. cerevisiae mec2-1 strain, hits give high values. In outline:
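Yeast mec2-1 mutant treated with compound. Readout: growth inhibition vs vehicle controls.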

A short description of assay [3]: NCI Yeast Anticancer Drug Screen. Data for the sgs1 mgt1 strain (AID 161).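 Also: 0% = growth of cultures given vehicle only.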 Conditions: S. cerevisiae sgs1 mgt1 strain, hits give high values. In outline:
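Genetically altered yeast, compound exposure, growth inhibition relative to vehicle.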

The nature of assay [4]: NCI Yeast Anticancer Drug Screen. Data for the cln2 rad14 strain (AID 165).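 Also: 0% = growth equal to vehicle treated cultures.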 Conditions: S. cerevisiae cln2 rad14 strain, hits give high values. The method in brief: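 cln2 rad14 yeast strain; compound exposure; growth inhibition read vs vehicle controls.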
A short description of assay [5]: NCI Yeast Anticancer Drug Screen. Data for the bub3 strain (AID 167). As to conditions: S. cerevisiae bub3 mutant strain, hits give high values. The method in brief:
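Inhibition values come from growth of compound-treated mutant yeast normalised to vehicle-treated controls.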

Assay [6] is described as follows: NCI Yeast Anticancer Drug Screen. Data for the mlh1 rad18 strain (AID 175). As to conditions: S. cerevisiae mlh1 rad18 strain growth inhibition, hits give high values. The method in brief: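 Yeast w/ defined DNA-repair lesions; compound exposure; growth vs vehicle controls → % inhibition.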
The mark [7] stands for this setting: at 5.0 µM (retest, dose inferred, filed as 0.5).
[8] abbreviates: at 50.0 µM (retest, dose inferred, filed as 5.0).

This is part of a sample that, as a whole, favours compounds with a hit. Of some 79,000 tested, about 15% had one in any assay. Values without a mark were called inactive. Active and inactive are the calls of the source. Rule as the data show it: active = growth inhibition above about 70%; inactive = the rest.

Consider `O=C(C1=Cc2ccccc2OC1)N1CCN(c2cccc(Cl)c2)CC1`, for which the growth inhibition in assay [1] (setting [7]) is -1%; in assay [1] (setting [8]), 96% (active); in assay [1] (at 50.0 µM), 49.3%; in assay [2] (setting [7]), -6%; in assay [2] (setting [8]) it was 98% (active); in assay [2] (at 50.0 µM), 35.9%. Further, the growth inhibition in assay [3] (setting [7]) was 1%; in assay [3] (setting [8]), 97% (active); in assay [3] (at 50.0 µM) it was 72.2% (active); in assay [4] (setting [7]) it was -6%; in assay [4] (setting [8]), 97% (active); in assay [4] (at 50.0 µM), 57.8%. The growth inhibition is 10% in assay [5] (setting [7]); 97% (active) in assay [5] (setting [8]); 89.5% (active) in assay [5] (at 50.0 µM); -12% in assay [6] (setting [7]); 97% (active) in assay [6] (setting [8]); 71.2% (active) in assay [6] (at 50.0 µM).

As to `Nc1cccc2c1C(=O)c1ccc(Cl)cc1C2=O`, the growth inhibition in assay [1] (setting [7]) was 69%; in assay [1] (setting [8]), 81% (active); in assay [1] (at 50.0 µM), 93.7% (active); in assay [2] (setting [7]), 18%; in assay [2] (setting [8]) it was 34%; in assay [2] (at 50.0 µM), 71.8% (active). Besides, the growth inhibition was 4% in assay [3] (setting [7]); 61% in assay [3] (setting [8]); 55% in assay [3] (at 50.0 µM); 0% in assay [4] (setting [7]); 6% in assay [4] (setting [8]); -17.6% in assay [4] (at 50.0 µM). In addition, the growth inhibition in assay [5] (setting [7]) is 12%; in assay [5] (setting [8]), 39%; in assay [5] (at 50.0 µM) it was 85.4% (active); in assay [6] (setting [7]), 15%; in assay [6] (setting [8]), 60%; in assay [6] (at 50.0 µM), 44.8%.

Turning to `CCCCNC(=O)OCCN=C1c2ccccc2C(Br)C(Br)c2ccccc21` (stereo not given), the growth inhibition in assay [1] (setting [7]) is 5%; in assay [1] (setting [8]) it was 37%; in assay [1] (at 50.0 µM), 98.4% (active); in assay [2] (setting [7]), 2%; in assay [2] (setting [8]) it was 23%; in assay [2] (at 50.0 µM) it was 98.5% (active). Also, the growth inhibition was -5% in assay [3] (setting [7]); 21% in assay [3] (setting [8]); 97.3% (active) in assay [3] (at 50.0 µM); 7% in assay [4] (setting [7]); 20% in assay [4] (setting [8]); 97.8% (active) in assay [4] (at 50.0 µM). The growth inhibition in assay [5] (setting [7]) was 9%; in assay [5] (setting [8]), 28%; in assay [5] (at 50.0 µM), 97.8% (active); in assay [6] (setting [7]), 13%; in assay [6] (setting [8]) it was 74% (active); in assay [6] (at 50.0 µM), 98.5% (active).

With `Oc1c(Br)cc(Cl)cc1Br`, the growth inhibition is -4% in assay [1] (setting [7]); 98% (active) in assay [1] (setting [8]); 93.5% (active) in assay [1] (at 50.0 µM); 5% in assay [2] (setting [7]); 99% (active) in assay [2] (setting [8]); 98% (active) in assay [2] (at 50.0 µM). Further, the growth inhibition in assay [3] (setting [7]) was 4%; in assay [3] (setting [8]) it was 99% (active); in assay [3] (at 50.0 µM), 86.5% (active); in assay [4] (setting [7]) it was -11%; in assay [4] (setting [8]), 98% (active); in assay [4] (at 50.0 µM), 90.5% (active). Moreover, the growth inhibition was -6% in assay [5] (setting [7]); 97% (active) in assay [5] (setting [8]); 96% (active) in assay [5] (at 50.0 µM); 3% in assay [6] (setting [7]); 96% (active) in assay [6] (setting [8]); 97.5% (active) in assay [6] (at 50.0 µM).

Take `COc1ccc(-c2nc(N)n(C)c2SSc2c(-c3ccc(OC)cc3)nc(N)n2C)cc1`: the growth inhibition in assay [1] (setting [7]) is 2%; in assay [1] (setting [8]), 26%; in assay [1] (at 50.0 µM), 23.6%; in assay [2] (setting [7]), -4%; in assay [2] (setting [8]) it was 26%; in assay [2] (at 50.0 µM), 5.2%. In addition, the growth inhibition is 28% in assay [3] (setting [7]); 27% in assay [3] (setting [8]); 2.5% in assay [3] (at 50.0 µM); 6% in assay [4] (setting [7]); 30% in assay [4] (setting [8]); 6.95% in assay [4] (at 50.0 µM). Also, the growth inhibition in assay [5] (setting [7]) was 41%; in assay [5] (setting [8]), 50%; in assay [5] (at 50.0 µM) it was 3.6%; in assay [6] (setting [7]) it was -2%; in assay [6] (setting [8]) it was 28%; in assay [6] (at 50.0 µM), -15.6%.

For `CC(Nc1cc(Cl)cc(Cl)c1)c1ccncc1` (stereo not given), the growth inhibition is 1% in assay [1] (setting [7]); 98% (active) in assay [1] (setting [8]); 37.2% in assay [1] (at 50.0 µM); -26% in assay [2] (setting [7]); 98% (active) in assay [2] (setting [8]); 56.4% in assay [2] (at 50.0 µM). Further, the growth inhibition is -31% in assay [3] (setting [7]); 91% (active) in assay [3] (setting [8]); 43% in assay [3] (at 50.0 µM); 22% in assay [4] (setting [7]); 98% (active) in assay [4] (setting [8]); 22% in assay [4] (at 50.0 µM). Also, the growth inhibition in assay [5] (setting [7]) is -59%; in assay [5] (setting [8]), 99% (active); in assay [5] (at 50.0 µM) it was 43.5%; in assay [6] (setting [7]), -10%; in assay [6] (setting [8]), 98% (active); in assay [6] (at 50.0 µM), 42.5%.

Regarding `N#Cc1cc2c(cc1Cl)Sc1nccn1S2(=O)=O`, the growth inhibition in assay [1] (setting [7]) was 5%; in assay [1] (setting [8]) it was 36%; in assay [1] (at 50.0 µM), 28.4%; in assay [2] (setting [7]), 6%; in assay [2] (setting [8]), 52%; in assay [2] (at 50.0 µM), 34.7%. The growth inhibition in assay [3] (setting [7]) is 19%; in assay [3] (setting [8]), 63%; in assay [3] (at 50.0 µM), 43.7%; in assay [4] (setting [7]), -1%; in assay [4] (setting [8]), 17%; in assay [4] (at 50.0 µM), 39.2%. Also, the growth inhibition was 10% in assay [5] (setting [7]); 90% (active) in assay [5] (setting [8]); 76.7% (active) in assay [5] (at 50.0 µM); 2% in assay [6] (setting [7]); 62% in assay [6] (setting [8]); 64% in assay [6] (at 50.0 µM).

Turning to `Cc1cc(C)c(S(=O)(=O)n2ccnc2)c(C)c1`, the growth inhibition is -15% in assay [1] (setting [7]); -45% in assay [1] (setting [8]); -13.9% in assay [1] (at 50.0 µM); 0% in assay [2] (setting [7]); -11% in assay [2] (setting [8]); -29.6% in assay [2] (at 50.0 µM). Moreover, the growth inhibition is -17% in assay [3] (setting [7]); -4% in assay [3] (setting [8]); -6.05% in assay [3] (at 50.0 µM); -3% in assay [4] (setting [7]); 8% in assay [4] (setting [8]); 6.55% in assay [4] (at 50.0 µM). Besides, the growth inhibition was -8% in assay [5] (setting [7]); -26% in assay [5] (setting [8]); 10.3% in assay [5] (at 50.0 µM); -36% in assay [6] (setting [7]); -77% in assay [6] (setting [8]); -0.9% in assay [6] (at 50.0 µM).

For `[O-][n+]1ccc(Br)c(/C=C/c2ccccc2)c1`, the growth inhibition was 0% in assay [1] (setting [7]); 20% in assay [1] (setting [8]); 24.1% in assay [1] (at 50.0 µM); -5% in assay [2] (setting [7]); 32% in assay [2] (setting [8]); 18.1% in assay [2] (at 50.0 µM). Besides, the growth inhibition in assay [3] (setting [7]) is -2%; in assay [3] (setting [8]), 23%; in assay [3] (at 50.0 µM), 20%; in assay [4] (setting [7]) it was 0%; in assay [4] (setting [8]), 9%; in assay [4] (at 50.0 µM), 2.3%. The growth inhibition in assay [5] (setting [7]) is -5%; in assay [5] (setting [8]), 9%; in assay [5] (at 50.0 µM), 24.6%; in assay [6] (setting [7]), 2%; in assay [6] (setting [8]), 79% (active); in assay [6] (at 50.0 µM), 56.1%.

Turning to `Cc1cccc2c(CBr)cc(=O)[nH]c12`, the growth inhibition in assay [1] (setting [7]) was 7%; in assay [1] (setting [8]), 91% (active); in assay [1] (at 50.0 µM) it was 86.8% (active); in assay [2] (setting [7]), 15%; in assay [2] (setting [8]) it was 98% (active); in assay [2] (at 50.0 µM), 90.1% (active). Besides, the growth inhibition is 13% in assay [3] (setting [7]); 92% (active) in assay [3] (setting [8]); 84.3% (active) in assay [3] (at 50.0 µM); 4% in assay [4] (setting [7]); 61% in assay [4] (setting [8]); 91.5% (active) in assay [4] (at 50.0 µM). Also, the growth inhibition in assay [5] (setting [7]) is 12%; in assay [5] (setting [8]), 96% (active); in assay [5] (at 50.0 µM), 94.2% (active); in assay [6] (setting [7]), 35%; in assay [6] (setting [8]), 97% (active); in assay [6] (at 50.0 µM), 95.7% (active).

The values above are taken from PubChem BioAssay (NCI).
